Assay results reported in the supplement of paper PMC8728848.
The entries come from a sample that favours the strongest signals as a whole.

Experiments:
Assay in all cases: glycan array binding signal (z-score within array); higher = stronger binding
Details in all cases: glycan notation: IUPAC condensed, linker removed
[1] = target: Fuc(a1-2)Gal(b1-3)GalNAc(a1-3)[Fuc(a1-2)]Gal(b1-4)GlcNAc
Method in brief: (§1)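 Glycan array binding is given as a within-array Z-score, which can be read as non-binding when negative. The arrays, 3228 of them, came from the Consortium for Functional Glycomics database and were retained only where the protein sequence was available. Z-scores were averaged across arrays of the same protein sequence at different concentrations or buffers and across linkers.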

[2] = target: Fuc(a1-2)Gal(b1-3)GlcNAc(b1-3)Gal(b1-4)Glc
Method in brief: as §1

[3] = target: Fuc(a1-2)Gal(b1-3)[Fuc(a1-4)]GlcNAc(b1-3)[Gal(b1-4)GlcNAc(b1-6)]Gal(b1-4)Glc
Method in brief: as §1

[4] = target: Fuc(a1-2)[Gal(a1-3)]Gal(b1-3)GlcNAc(b1-2)Man(a1-3)[Fuc(a1-2)[Gal(a1-3)]Gal(b1-3)GlcNAc(b1-2)Man(a1-6)]Man(b1-4)GlcNAc(b1-4)GlcNAc
Method in brief: as §1

[5] = target: Fuc(a1-2)[Gal(a1-3)]Gal(b1-3)GlcNAc(b1-2)Man(a1-3)[Fuc(a1-2)[Gal(a1-3)]Gal(b1-3)GlcNAc(b1-2)Man(a1-6)]Man(b1-4)GlcNAc(b1-4)[Fuc(a1-6)]GlcNAc
Method in brief: as §1

[6] = target: Fuc(a1-2)[Gal(a1-3)]Gal(b1-3)GlcNAc(b1-3)GalNAc
Method in brief: as §1

[7] = target: Fuc(a1-2)[Gal(a1-3)]Gal(b1-4)GlcNAc(b1-2)Man
Method in brief: as §1

[8] = target: Fuc(a1-2)[Gal(a1-3)]Gal(b1-4)GlcNAc(b1-2)Man(a1-3)[Fuc(a1-2)[Gal(a1-3)]Gal(b1-4)GlcNAc(b1-2)Man(a1-6)]Man(b1-4)GlcNAc(b1-4)GlcNAc
Method in brief: as §1

[9] = target: Fuc(a1-2)[Gal(a1-4)]Gal(b1-4)GlcNAc
Method in brief: as §1

[10] = target: Fuc(a1-2)[GalNAc(a1-3)]Gal(b1-3)GlcNAc(b1-2)Man(a1-3)[Fuc(a1-2)[GalNAc(a1-3)]Gal(b1-3)GlcNAc(b1-2)Man(a1-6)]Man(b1-4)GlcNAc(b1-4)GlcNAc
Method in brief: as §1

[11] = target: Fuc(a1-2)[GalNAc(a1-3)]Gal(b1-3)GlcNAc(b1-3)GalNAc
Method in brief: as §1

[12] = target: Fuc(a1-2)[GalNAc(a1-3)]Gal(b1-4)GlcNAc(b1-2)Man(a1-3)[Fuc(a1-2)[GalNAc(a1-3)]Gal(b1-4)GlcNAc(b1-2)Man(a1-6)]Man(b1-4)GlcNAc(b1-4)[Fuc(a1-6)]GlcNAc
Method in brief: as §1

[13] = target: Fuc(a1-2)[GalNAc(a1-3)]Gal(b1-4)GlcNAc(b1-3)GalNAc
Method in brief: as §1

[14] = target: Fuc(a1-2)[GalNAc(b1-3)]Gal
Method in brief: as §1

[15] = target: Fuc(a1-3)[Gal(b1-4)]GlcNAc(b1-4)Gal(b1-4)[Fuc(a1-3)]GlcNAc(b1-4)Gal(b1-4)[Fuc(a1-3)]GlcNAc
Method in brief: as §1

[16] = target: Fuc(a1-3)[GalNAc(b1-4)]GlcNAc
Method in brief: as §1

[17] = target: Gal(a1-3)Gal(b1-3)[Fuc(a1-4)]GlcNAc(b1-2)Man(a1-3)[Gal(a1-3)Gal(b1-3)[Fuc(a1-4)]GlcNAc(b1-2)Man(a1-6)]Man(b1-4)GlcNAc(b1-4)GlcNAc
Method in brief: as §1

[18] = target: Gal(a1-3)Gal(b1-4)GlcNAc
Method in brief: as §1

[19] = target: Gal(a1-3)Gal(b1-4)GlcNAc(b1-6)GalNAc
Method in brief: as §1

[20] = target: Gal(b1-3)GlcNAc(b1-3)Gal(b1-4)GlcNAc(b1-2)Man(a1-3)[Gal(b1-3)GlcNAc(b1-3)Gal(b1-4)GlcNAc(b1-2)Man(a1-6)]Man(b1-4)GlcNAc(b1-4)GlcNAc
Method in brief: as §1

[21] = target: Gal(b1-3)[Fuc(a1-4)]GlcNAc(b1-3)Gal(b1-3)[Fuc(a1-4)]GlcNAc
Method in brief: as §1

[22] = target: Gal(b1-3)[Fuc(a1-4)]GlcNAc(b1-3)Gal(b1-4)GlcNAc
Method in brief: as §1

[23] = target: Gal(b1-4)Glc
Method in brief: as §1

[24] = target: Gal(b1-4)GlcNAc(b1-3)Gal(b1-4)GlcNAc(b1-3)Gal(b1-4)GlcNAc
Method in brief: as §1

[25] = target: Gal(b1-4)GlcNAc(b1-3)Gal(b1-4)GlcNAc(b1-3)Gal(b1-4)GlcNAc(b1-3)Gal(b1-4)GlcNAc(b1-3)Gal(b1-4)GlcNAc(b1-2)Man(a1-3)[Gal(b1-4)GlcNAc(b1-3)Gal(b1-4)GlcNAc(b1-3)Gal(b1-4)GlcNAc(b1-3)Gal(b1-4)GlcNAc(b1-3)Gal(b1-4)GlcNAc(b1-2)Man(a1-6)]Man(b1-4)GlcNAc(b1-4)[Fuc(a1-6)]GlcNAc
Method in brief: as §1

[26] = target: Gal(b1-4)GlcNAc(b1-3)Gal(b1-4)GlcNAc(b1-3)GalNAc
Method in brief: as §1

[27] = target: Gal(b1-4)GlcNAc(b1-3)Gal(b1-4)GlcNAc(b1-3)[Gal(b1-4)GlcNAc(b1-3)Gal(b1-4)GlcNAc(b1-6)]GalNAc
Method in brief: as §1

[28] = target: Gal3S(b1-4)GlcNAc6S
Method in brief: as §1

[29] = target: Gal3S(b1-4)[Fuc(a1-3)]GlcNAc
Method in brief: as §1

[30] = target: Gal3S6S(b1-4)GlcNAc6S
Method in brief: as §1

[31] = target: Gal6S(b1-3)GlcNAc6S
Method in brief: as §1

[32] = target: Gal6S(b1-4)GlcNAc6S
Method in brief: as §1

[33] = target: GalNAc(a1-3)Fuc(a1-2)Gal(b1-4)GlcNAc(b1-3)[GalNAc(a1-3)Fuc(a1-2)Gal(b1-4)GlcNAc(b1-6)]GalNAc
Method in brief: as §1

[34] = target: GalNAc(b1-3)Gal(a1-4)Gal(b1-4)GlcNAc
Method in brief: as §1

[35] = target: GalNAc(b1-4)Gal(b1-4)Glc
Method in brief: as §1

[36] = target: GalNAc(b1-4)GlcNAc(b1-3)GalNAc(b1-4)GlcNAc
Method in brief: as §1

[37] = target: GalNAc(b1-4)GlcNAc6S
Method in brief: as §1

[38] = target: GalNAc6S(b1-4)GlcNAc
Method in brief: as §1

[39] = target: GlcA3S(b1-3)Gal(b1-4)GlcNAc(b1-3)Gal(b1-4)Glc
Method in brief: as §1

[40] = target: GlcNAc(b1-2)[GlcNAc(b1-4)]Man(a1-3)[GlcNAc(b1-4)][GlcNAc(b1-2)Man(a1-6)]Man(b1-4)GlcNAc(b1-4)GlcNAc
Method in brief: as §1

[41] = target: GlcNAc(b1-3)Gal(b1-4)GlcNAc(b1-3)Gal(b1-4)GlcNAc(b1-2)[GlcNAc(b1-3)Gal(b1-4)GlcNAc(b1-3)Gal(b1-4)GlcNAc(b1-6)]Man(a1-6)[GlcNAc(b1-3)Gal(b1-4)GlcNAc(b1-3)Gal(b1-4)GlcNAc(b1-2)Man(a1-3)]Man(b1-4)GlcNAc(b1-4)[Fuc(a1-6)]GlcNAc
Method in brief: as §1

[42] = target: GlcNAc(b1-3)Gal(b1-4)GlcNAc(b1-3)Gal(b1-4)GlcNAc(b1-3)Gal(b1-4)GlcNAc(b1-2)[GlcNAc(b1-3)Gal(b1-4)GlcNAc(b1-3)Gal(b1-4)GlcNAc(b1-3)Gal(b1-4)GlcNAc(b1-6)]Man(a1-6)[GlcNAc(b1-3)Gal(b1-4)GlcNAc(b1-3)Gal(b1-4)GlcNAc(b1-3)Gal(b1-4)GlcNAc(b1-2)Man(a1-3)]Man(b1-4)GlcNAc(b1-4)[Fuc(a1-6)]GlcNAc
Method in brief: as §1

[43] = target: GlcNAc(b1-3)Gal(b1-4)GlcNAc(b1-3)Gal(b1-4)GlcNAc(b1-3)Gal(b1-4)GlcNAc(b1-3)Gal(b1-4)GlcNAc(b1-2)Man(a1-3)[GlcNAc(b1-3)Gal(b1-4)GlcNAc(b1-3)Gal(b1-4)GlcNAc(b1-3)Gal(b1-4)GlcNAc(b1-3)Gal(b1-4)GlcNAc(b1-2)Man(a1-6)]Man(b1-4)GlcNAc(b1-4)[Fuc(a1-6)]GlcNAc
Method in brief: as §1

[44] = target: GlcNAc(b1-4)GlcNAc(b1-4)GlcNAc
Method in brief: as §1

[45] = target: Man(a1-6)Man
Method in brief: as §1

[46] = target: Neu5Ac(a2-3)Gal(b1-3)GalNAc
Method in brief: as §1

[47] = target: Neu5Ac(a2-3)Gal(b1-3)GlcNAc(b1-3)Gal(b1-3)GlcNAc
Method in brief: as §1

[48] = target: Neu5Ac(a2-3)Gal(b1-3)[Fuc(a1-4)]GlcNAc
Method in brief: as §1

[49] = target: Neu5Ac(a2-3)Gal(b1-4)GlcNAc(b1-2)[Neu5Ac(a2-3)Gal(b1-4)GlcNAc(b1-6)]Man(a1-6)[Neu5Ac(a2-3)Gal(b1-4)GlcNAc(b1-2)Man(a1-3)][GlcNAc(b1-4)]Man(b1-4)GlcNAc(b1-4)GlcNAc
Method in brief: as §1

[50] = target: Neu5Ac(a2-3)Gal(b1-4)[Fuc(a1-3)]GlcNAc(b1-3)Gal
Method in brief: as §1

[51] = target: Neu5Ac(a2-3)Gal(b1-4)[Fuc(a1-3)]GlcNAc6S
Method in brief: as §1

[52] = target: Neu5Ac(a2-3)Gal6S(b1-4)[Fuc(a1-3)]GlcNAc
Method in brief: as §1

[53] = target: Neu5Ac(a2-6)Gal(b1-4)GlcNAc(b1-2)Man(a1-3)[GlcNAc(b1-2)Man(b1-4)GlcNAc(b1-2)Man(a1-6)]Man(b1-4)GlcNAc(b1-4)GlcNAc
Method in brief: as §1

[54] = target: Neu5Ac(a2-6)Gal(b1-4)GlcNAc(b1-2)Man(a1-3)[Man(a1-6)]Man(b1-4)GlcNAc(b1-4)GlcNAc
Method in brief: as §1

[55] = target: Neu5Ac(a2-6)Gal(b1-4)GlcNAc(b1-3)Gal(b1-4)[Fuc(a1-3)]GlcNAc(b1-3)Gal(b1-4)[Fuc(a1-3)]GlcNAc
Method in brief: as §1

[56] = target: Neu5Ac(a2-6)Gal(b1-4)GlcNAc6S
Method in brief: as §1

[57] = target: Neu5Ac(a2-8)Neu5Ac(a2-3)Gal(b1-4)GlcNAc
Method in brief: as §1

Binder: KISKRILTGKK [NK11 (Sus scrofa)]
- glycan array binding signal (z-score) [1]: -0.539
- glycan array binding signal (z-score) [2]: 0.203
- glycan array binding signal (z-score) [3]: -0.767
- glycan array binding signal (z-score) [4]: -0.23
- glycan array binding signal (z-score) [5]: -0.614
- glycan array binding signal (z-score) [6]: 0.052
- glycan array binding signal (z-score) [7]: -0.085
- glycan array binding signal (z-score) [8]: 0.702
- glycan array binding signal (z-score) [9]: 0.014
- glycan array binding signal (z-score) [10]: -0.032
- glycan array binding signal (z-score) [11]: 0.052
- glycan array binding signal (z-score) [12]: 0.421
- glycan array binding signal (z-score) [13]: -1.25
- glycan array binding signal (z-score) [14]: -0.608
- glycan array binding signal (z-score) [15]: -0.886
- glycan array binding signal (z-score) [16]: -0.401
- glycan array binding signal (z-score) [17]: -0.06
- glycan array binding signal (z-score) [18]: -0.302
- glycan array binding signal (z-score) [19]: -0.147
- glycan array binding signal (z-score) [20]: -0.818
- glycan array binding signal (z-score) [21]: -0.425
- glycan array binding signal (z-score) [22]: 3.41
- glycan array binding signal (z-score) [23]: -0.144
- glycan array binding signal (z-score) [24]: -0.612
- glycan array binding signal (z-score) [25]: -0.483
- glycan array binding signal (z-score) [26]: 2.91
- glycan array binding signal (z-score) [27]: 3.55
- glycan array binding signal (z-score) [28]: 3.4
- glycan array binding signal (z-score) [29]: 2.52
- glycan array binding signal (z-score) [30]: 1.05
- glycan array binding signal (z-score) [31]: 3.65
- glycan array binding signal (z-score) [32]: 2.58
- glycan array binding signal (z-score) [33]: -0.542
- glycan array binding signal (z-score) [34]: 0.262
- glycan array binding signal (z-score) [35]: -0.229
- glycan array binding signal (z-score) [36]: -0.419
- glycan array binding signal (z-score) [37]: 2.55
- glycan array binding signal (z-score) [38]: 0.009
- glycan array binding signal (z-score) [39]: -1.34
- glycan array binding signal (z-score) [40]: -0.207
- glycan array binding signal (z-score) [41]: 2.97
- glycan array binding signal (z-score) [42]: 2.73
- glycan array binding signal (z-score) [43]: 0.231
- glycan array binding signal (z-score) [44]: -0.597
- glycan array binding signal (z-score) [45]: -0.205
- glycan array binding signal (z-score) [46]: 0.104
- glycan array binding signal (z-score) [47]: -0.342
- glycan array binding signal (z-score) [48]: -0.073
- glycan array binding signal (z-score) [49]: 0.405
- glycan array binding signal (z-score) [50]: 0.515
- glycan array binding signal (z-score) [51]: 3.52
- glycan array binding signal (z-score) [52]: -0.648
- glycan array binding signal (z-score) [53]: 2.33
- glycan array binding signal (z-score) [54]: 1.52
- glycan array binding signal (z-score) [55]: -0.044
- glycan array binding signal (z-score) [56]: 0.729
- glycan array binding signal (z-score) [57]: -1.78
